Where “and” joins values, the source holds several entries; their conditions need not be identical. Equal entries are not always repeated. Records with an inconclusive call do not appear. Calls of active or inactive are those of the source. Calls come from the whole dose curve; as a rule, active = well fitted cell-killing curve with a large enough effect; inconclusive = small, poorly fitted or top-dose-only effect, or effect the other way; inactive = no such curve, though single readings can be large or run the other way.
Potency is the fitted concentration of half-maximal effect.

This assay can be described thus: Viability qHTS for spleen associated tyrosine kinase inhibitor (SYKi) naive MV4-11 cells (AID 1963823). Note: nearly all actives have a fitted effect of over 40% in size. As to conditions: MV4-11 AML viability, CellTiter-Glo luminescence, 72 h; series mostly up to 45 µM. The procedure, abridged: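 Read-out: CellTiter-Glo luminescence. Exposure: 72 hr, 37 C, 5% CO2, 95% humidity. Cells: MV4-11 without SYK inhibitor history, 500/well, qHTS format.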
Turning to `CC/C(=C(/CC)c1ccc(O)cc1)c1ccc(O)cc1`, the Potency was 16.6 µM (active).

For `N#C/C(=C\c1ccc(O)c(O)c1)C(=O)NCc1ccccc1`, the Potency is 13.2 µM (active).

For `COc1ccc(CNc2nc(N(CCO)CCO)nc3c2ncn3C(C)C)cc1`, the Potency was 4.11 µM (active).

For `COc1ccc(NS(=O)(=O)c2ccc(N)cc2)nn1`, the Potency result was “inactive”.

On to `Cc1[nH]c(/C=C2\C(=O)Nc3ccc(F)cc32)c(C)c1C(=O)NCCN1CCCC1`, for which the Potency was 51.7 nM (active) and 14.4 nM (active).

As for `COC(=O)[C@H]1[C@@H](O)[C@@]2(O)c3c(OC)cc(O[C@@H]4O[C@@H]([C@@H](O)CO)CO[C@H]4OC)cc3O[C@@]2(c2ccc(OC)cc2)[C@@H]1c1ccccc1`, the Potency was 2.35 µM (active).

As to `COC(=O)c1ccc([C@H]2c3[nH]c4ccccc4c3C[C@H](C(=O)OC)N2C(=O)CCl)cc1`, the Potency is 0.235 µM (active).

For `C[C@H]1CNC(=O)c2cnn3ccc(nc23)N[C@H](C)c2cc(F)ccc2O1`, the Potency is 0.525 µM (active).

`O=C(Nc1ncc(SCCN2CCCC2)s1)[C@]1(c2ccc(S(=O)(=O)C3CC3)cc2)C[C@H]1C1CCCCC1`: the Potency was 7.42 µM (active).

Turning to `CC(=O)Nc1cccc(O)c1`, the Potency result is “inactive”.

As to `CC(=O)N1c2ccc(-c3ccc(C(=O)O)cc3)cc2[C@H](Nc2ccc(Cl)cc2)C[C@@H]1C`, the Potency was 0.0525 µM (active).

With `COC1CCN(C(=O)c2cc(Cc3n[nH]c(=O)c4ccccc34)ccc2F)CC1`, the Potency was 18.6 µM (active).

`CC[C@H](CC[C@@H](C)[C@H]1CC[C@H]2[C@@H]3CC=C4C[C@@H](O)CC[C@]4(C)[C@H]3CC[C@]12C)C(C)C`: the Potency entry is “inactive”.

As to `Oc1ccc(/C=C/c2cc(O)cc(O)c2)cc1`, the Potency was 16.6 µM (active).

On to `C[C@]12CCC3=C4CCC(=O)C=C4CC[C@H]3[C@@H]1CC[C@@]2(O)CC#N`, for which the Potency result is “inactive”.

For the compound `C=CC[C@@H]1/C=C(\C)C[C@H](C)C[C@H](OC)[C@H]2O[C@@](O)(C(=O)C(=O)N3CCCC[C@H]3C(=O)O[C@H](/C(C)=C/[C@@H]3CC[C@@H](O)[C@H](OC)C3)[C@H](C)[C@@H](O)CC1=O)[C@H](C)C[C@@H]2OC`, the Potency was 18.6 µM (active).

Regarding `CC(C)(C)c1nnc(NS(=O)(=O)c2ccc(N)cc2)s1`, the Potency entry was “inactive”.

Turning to `COC(=O)/C=C/C(=O)OC`, the Potency entry is “inactive”.

`COC(=O)C1=C(C)NC(C)=C(C(=O)OCC(C)C)C1c1ccccc1[N+](=O)[O-]` (stereo not given): the Potency is 10.6 µM (active).

For the compound `CN(C)/C(N)=N/C(=N)N`, the Potency result was “inactive”.

For `C=CC(=O)N1CCC(Oc2cc3c(Nc4ccc(Cl)c(Cl)c4F)ncnc3cc2OC)CC1`, the Potency was 1.03 µM (active).

Turning to `CNc1ncc2cc(-c3cc(NC(=O)NCCC(C)(C)C)c(F)cc3C)c(C)nc2n1`, the Potency is 0.103 µM (active).

`COC(=O)C1=C(C)NC(C)=C(C(=O)OC)C1c1ccccc1[N+](=O)[O-]`: the Potency was 13.3 µM (active).

Regarding `N#Cc1cc2cc(CN3CCC(Nc4ncnc5sc(CC(F)(F)F)cc45)CC3)c(O)cc2n1Cc1cn[nH]c1`, the Potency is 0.742 µM (active).

As for `OCCN1CCN(CC/C=C2/c3ccccc3Sc3ccc(C(F)(F)F)cc32)CC1`, the Potency was 21.1 µM (active).

For `Cc1nc(NC(=O)N2CCCC2C(N)=O)sc1-c1ccnc(C(C)(C)C(F)(F)F)c1` (stereo not given), the Potency was 18.6 µM (active).

In the case of `N#CN1CCC[C@@H](n2nc(-c3ccc(Oc4ccc(F)cc4F)cc3)c(C(N)=O)c2N)C1`, the Potency is 13 µM (active).

Consider `COc1cc(OC)cc(N(CCNC(C)C)c2ccc3ncc(-c4cnn(C)c4)nc3c2)c1`, for which the Potency is 5.25 µM (active).

Consider `CCn1ccnc1CC1COc2ccccc2O1` (stereo not given), for which the Potency result was “inactive”.

For `CC1(C)OC2=C(C(=O)c3ccccc3C2=O)[C@H](NCc2ccccc2)[C@@H]1O`, the Potency was 2.63 µM (active).

With `O=c1[nH]sc2cc(Cl)ccc12`, the Potency result is “inactive”.

Take `C=C1C(=O)O[C@@H]2[C@H]3C(C)=CC[C@@]34O[C@@]4(C)CC[C@@H]12`: the Potency is 3.32 µM (active).

`Cc1ccc(NS(=O)(=O)c2cccc(C#N)c2)c2[nH]cc(C#N)c12`: the Potency was 0.166 µM (active).

For the compound `N#Cc1ccc(-c2c(-c3ncn[nH]3)sc(N3CCOCC3)c2C#N)c(F)c1`, the Potency was 3.26 µM (active) and 3.32 µM (active).

Turning to `Cn1nccc1Nc1nccc(-c2cc3c(s2)C(C)(C)N(CCN2CCOCC2)C3=O)n1`, the Potency was 3.72 µM (active).

For `CCN(CC)CCNC(=O)c1c(C)[nH]c(/C=C2/C(=O)Nc3ccc(-c4csc(-c5ccccc5)n4)cc32)c1C`, the Potency is 0.468 µM (active).

As to `CN[C@@H]1C[C@H]2O[C@@](C)([C@@H]1OC)n1c3ccccc3c3c4c(c5c6ccccc6n2c5c31)C(=O)N[C@H]4O`, the Potency was 0.0119 µM (active).

On to `CNC(=O)Cn1cc(-c2ccc3c(c2)C(F)CC32NC(=O)N(CC(=O)N(Cc3ccc(F)cc3)C(C)C(F)(F)F)C2=O)cn1` (stereo not given), for which the Potency is 0.0417 µM (active).

Take `Cc1cc(I)ccc1Nc1c(C(=O)NOCC2CC2)cc(F)c(F)c1F`: the Potency was 2.31 µM (active).

As to `CCCS(=O)(=O)c1nc(NC2CC2)cc(-c2ccc3c(ccn3C3CC(C)(C)NC(C)(C)C3)c2)n1`, the Potency was 1.75 µM (active).

The values above are taken from PubChem BioAssay (NCATS).
